Test results taken from the supplement of paper PMC10646978.
± gives the standard deviation.

Experiments:
Conditions in all cases: modulator concentration 10 µM
[1] = system: RAW-Dual (murine macrophage reporter line); assay: NF-kB reporter (SEAP) activity fold change vs agonist alone; higher = enhanced NF-kB activity
Procedure, shortened: (§1)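 Overnight stimulation with a PRR agonist followed pre-incubation for 1 hour at 37 °C with compound at 10 μM final. This was done in RAW-Dual murine macrophage reporter cells seeded at 50 000 per well in 384-well plates. NF-κB (SEAP, QUANTI-Blue absorbance at 620 nm) and IRF (Lucia luciferase, QUANTI-Luc luminescence) were read from the supernatant. Each reporter's fold change relative to the mean agonist-only control on the same plate was averaged over replicate plates.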

[2] = system: RAW-Dual (murine macrophage reporter line); assay: IRF reporter (Lucia luciferase) activity fold change vs agonist alone; higher = enhanced IRF activity
Procedure, shortened: as §1

[3] = system: RAW-Dual (murine macrophage reporter line); assay: viability score (confluency relative to resting cells, overnight) (fraction); higher = more viable, active = viable (0.7 or more)
Procedure, shortened: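 Two confluency masks, generated with IncuCyte software over all imaged wells, were applied to IncuCyte images of RAW-Dual macrophages. The cells, in 384-well plates, had been exposed overnight to 10 μM final compound. The viability score is confluency as a fraction of resting cells, and a compound met the cutoff only with both masks above 70% of resting cells.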

[4] = agonist: CpG ODN 1826 0.5 ug/mL

Structure (SMILES)	NF-kB reporter [1, 4]	NF-kB reporter ([1]; agonist: LPS 0.1 ug/mL)	NF-kB reporter ([1]; agonist: MPLA […])	IRF reporter ([2]; agonist: 3'3'-cGAMP 10 ug/mL)	IRF reporter ([2]; agonist: LPS 0.1 ug/mL)	IRF reporter ([2]; agonist: MPLA […])	viability score [3]
COc1ccc(C=NNC(=O)C2COc3cc4ccccc4cc3O2)c(O)c1 (stereo not drawn)	0.993 ± 0.094	0.966 ± 0.054	0.98 ± 0.079	0.956 ± 0.031	1.31 ± 0.18	1.1 ± 0.15	1.01 (active)
Cc1cccc(C(=O)ON=C(c2ccncc2)c2ccc([N+](=O)[O-])cc2)c1	0.806 ± 0.07	0.838 ± 0.039	1.06 ± 0.099	1.03 ± 0.068	1.43 ± 0.083	1.61 ± 0.14	1 (active)
COc1ccc(Cl)cc1NS(=O)(=O)c1c(C)cc(C)cc1C	0.993 ± 0.14	0.937 ± 0.062	1.46 ± 0.12	1.24 ± 0.11	1.16 ± 0.11	1.04 ± 0.12	0.982 (active)
COc1cc2nc(N3CCN(C(=O)C4COc5ccccc5O4)CC3)nc(N)c2cc1OC (stereo not drawn) [Prestw-858]	0.138 ± 0.011	0.961 ± 0.071	1.34 ± 0.15	0.248 ± 0.012	1.19 ± 0.075	1.29 ± 0.13	0.953 (active)
O=C(NC(=S)Nc1ccc2[nH]c(=O)[nH]c2c1)c1ccc(Cl)cc1	0.958 ± 0.082	1.13 ± 0.075	0.95 ± 0.042	0.94 ± 0.17	1.03 ± 0.043	0.994 ± 0.22	1 (active)
CC1CCN(c2nccnc2Oc2ccc(C(=O)N3CCN(c4ccc(F)cc4)CC3)cc2)CC1	0.803 ± 0.071	1.1 ± 0.062	0.709 ± 0.047	0.684 ± 0.032	1.26 ± 0.18	1.11 ± 0.07	0.964 (active)
CC(C)C(=O)N1CCCc2ccc(NC(=O)COc3ccc4ccccc4c3)cc21	0.867 ± 0.07	1.44 ± 0.12	1.31 ± 0.071	0.771 ± 0.075	1.26 ± 0.092	1.54 ± 0.12	0.995 (active)
CCC(C)NC(=O)C(=O)Nc1cccc(C(F)(F)F)c1 (stereo not drawn)	0.89 ± 0.093	1.05 ± 0.073	0.87 ± 0.052	1.04 ± 0.058	1.16 ± 0.18	0.959 ± 0.14	1.02 (active)
Cc1ccccc1N(CC(=O)NCCSc1ccc(Cl)cc1)S(=O)(=O)c1ccccc1	0.66 ± 0.079	1.01 ± 0.056	0.851 ± 0.056	0.64 ± 0.034	1.4 ± 0.11	1.1 ± 0.13	1 (active)
CCOc1ccc(NC(=O)CC2Nc3cccc4cccc(c34)NC2=O)cc1 (stereo not drawn)	0.91 ± 0.066	1.01 ± 0.067	0.926 ± 0.077	0.884 ± 0.049	1.31 ± 0.083	1.25 ± 0.34	0.926 (active)
CCC(=O)Nc1ccc(S(=O)(=O)N2CCSC(c3ccccc3C)CC2)c(C)c1 (stereo not drawn)	0.688 ± 0.045	0.88 ± 0.11	0.937 ± 0.087	0.412 ± 0.018	0.996 ± 0.085	0.988 ± 0.17	0.994 (active)
O=C(NC(=S)NNc1ccccc1)c1cc2ccccc2oc1=O	1.08 ± 0.23	1.16 ± 0.15	1.03 ± 0.11	0.861 ± 0.022	1.23 ± 0.16	1.12 ± 0.2	0.999 (active)
CC(C)NCC(O)COc1ccccc1C(C)(C)C.Cl (stereo not drawn)	0.857 ± 0.063	1.02 ± 0.098	1.15 ± 0.03	0.796 ± 0.029	1.02 ± 0.084	0.952 ± 0.17	0.922 (active)
CN(C)CCCN1c2ccccc2CCc2ccccc21.Cl	0.827 ± 0.069	1.04 ± 0.1	1.2 ± 0.07	0.737 ± 0.043	0.935 ± 0.089	0.824 ± 0.093	0.883 (active)
